Laboratory results: the supplement of paper PMC11732987, “Enantioselective OTUD7B fragment discovery through chemoproteomics screening and high-throughput optimisation” (Communications Chemistry, 2025)

What was measured:
Assay in all cases: log2 ratio of Biotin-Ahx-Ub-VS probe labelling (fragment/DMSO); higher = less target engagement (more negative = stronger competition), active = hit call of the paper (q ≤ 0.05, log2 ratio ≤ -1)
Conditions in all cases: compound concentration: 200 uM; treatment time: 3 h
USP42 = biological target: T1, USP42 (UniProt Q9H9J4)
T1 sequence (whole entry): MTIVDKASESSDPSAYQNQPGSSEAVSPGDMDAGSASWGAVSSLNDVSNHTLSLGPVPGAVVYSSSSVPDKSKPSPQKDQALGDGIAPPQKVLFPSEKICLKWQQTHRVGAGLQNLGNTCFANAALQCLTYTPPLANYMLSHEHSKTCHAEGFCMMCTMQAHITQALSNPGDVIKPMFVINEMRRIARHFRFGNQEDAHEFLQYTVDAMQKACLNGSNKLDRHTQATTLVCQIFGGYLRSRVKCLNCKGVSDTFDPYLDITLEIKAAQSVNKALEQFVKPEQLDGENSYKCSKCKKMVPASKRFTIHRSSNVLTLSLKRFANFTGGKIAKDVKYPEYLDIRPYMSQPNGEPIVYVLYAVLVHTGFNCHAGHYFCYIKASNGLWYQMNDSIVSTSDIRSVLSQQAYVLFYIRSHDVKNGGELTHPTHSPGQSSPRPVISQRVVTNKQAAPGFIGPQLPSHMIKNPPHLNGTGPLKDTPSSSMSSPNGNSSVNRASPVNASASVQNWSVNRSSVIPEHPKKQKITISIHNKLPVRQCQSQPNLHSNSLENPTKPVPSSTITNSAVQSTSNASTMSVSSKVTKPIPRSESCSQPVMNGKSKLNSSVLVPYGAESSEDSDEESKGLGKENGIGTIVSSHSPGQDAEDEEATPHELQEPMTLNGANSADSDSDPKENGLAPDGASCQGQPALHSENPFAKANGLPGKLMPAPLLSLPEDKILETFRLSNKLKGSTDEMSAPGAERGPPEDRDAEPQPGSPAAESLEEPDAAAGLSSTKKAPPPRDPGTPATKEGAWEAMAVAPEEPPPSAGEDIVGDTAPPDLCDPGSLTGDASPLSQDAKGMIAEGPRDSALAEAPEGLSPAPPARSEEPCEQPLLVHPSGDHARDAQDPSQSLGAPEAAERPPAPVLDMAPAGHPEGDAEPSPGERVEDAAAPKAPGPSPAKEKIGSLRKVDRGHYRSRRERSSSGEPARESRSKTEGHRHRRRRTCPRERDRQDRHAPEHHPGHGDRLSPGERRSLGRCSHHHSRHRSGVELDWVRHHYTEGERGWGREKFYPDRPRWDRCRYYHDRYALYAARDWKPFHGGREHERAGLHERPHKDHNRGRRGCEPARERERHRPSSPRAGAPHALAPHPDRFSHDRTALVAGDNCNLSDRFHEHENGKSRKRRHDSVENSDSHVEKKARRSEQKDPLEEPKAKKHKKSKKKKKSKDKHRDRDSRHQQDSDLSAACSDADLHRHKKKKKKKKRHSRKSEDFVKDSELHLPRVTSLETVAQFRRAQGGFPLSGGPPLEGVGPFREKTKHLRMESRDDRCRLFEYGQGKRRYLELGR
Method in brief: (§1)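 HEK293T lysate (495 µg per sample, in Tris/CHAPS/IGEPAL buffer with protease inhibitors) was treated in triplicate with fragment at 200 µM or with DMSO for 3 h. It was then treated with Biotin-Ahx-Ub-VS (0.5 µM final) for 1 h. Labelled DUBs were NeutrAvidin-enriched, digested with LysC and trypsin, and run by diaPASEF LC-MS/MS. Spectronaut label-free quantities were global-median-normalised. Values are average log2 ratios fragment/DMSO by unpaired t-test, using proteins with ≥2 unique peptides.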

USP46 = USP46 (UniProt P62068)
Sequence of USP46 (P62068 whole entry): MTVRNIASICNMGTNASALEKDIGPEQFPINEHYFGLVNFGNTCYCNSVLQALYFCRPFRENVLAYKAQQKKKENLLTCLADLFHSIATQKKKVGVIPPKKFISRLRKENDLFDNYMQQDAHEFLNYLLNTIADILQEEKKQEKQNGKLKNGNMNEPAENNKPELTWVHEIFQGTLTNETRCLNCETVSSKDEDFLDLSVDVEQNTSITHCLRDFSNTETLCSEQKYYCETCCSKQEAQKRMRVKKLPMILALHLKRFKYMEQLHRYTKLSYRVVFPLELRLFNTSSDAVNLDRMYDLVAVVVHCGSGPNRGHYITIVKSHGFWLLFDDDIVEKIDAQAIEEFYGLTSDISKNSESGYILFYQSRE
Method in brief: as §1

USP47 = biological target: T2, USP47 (UniProt Q96K76)
T2 sequence (whole entry): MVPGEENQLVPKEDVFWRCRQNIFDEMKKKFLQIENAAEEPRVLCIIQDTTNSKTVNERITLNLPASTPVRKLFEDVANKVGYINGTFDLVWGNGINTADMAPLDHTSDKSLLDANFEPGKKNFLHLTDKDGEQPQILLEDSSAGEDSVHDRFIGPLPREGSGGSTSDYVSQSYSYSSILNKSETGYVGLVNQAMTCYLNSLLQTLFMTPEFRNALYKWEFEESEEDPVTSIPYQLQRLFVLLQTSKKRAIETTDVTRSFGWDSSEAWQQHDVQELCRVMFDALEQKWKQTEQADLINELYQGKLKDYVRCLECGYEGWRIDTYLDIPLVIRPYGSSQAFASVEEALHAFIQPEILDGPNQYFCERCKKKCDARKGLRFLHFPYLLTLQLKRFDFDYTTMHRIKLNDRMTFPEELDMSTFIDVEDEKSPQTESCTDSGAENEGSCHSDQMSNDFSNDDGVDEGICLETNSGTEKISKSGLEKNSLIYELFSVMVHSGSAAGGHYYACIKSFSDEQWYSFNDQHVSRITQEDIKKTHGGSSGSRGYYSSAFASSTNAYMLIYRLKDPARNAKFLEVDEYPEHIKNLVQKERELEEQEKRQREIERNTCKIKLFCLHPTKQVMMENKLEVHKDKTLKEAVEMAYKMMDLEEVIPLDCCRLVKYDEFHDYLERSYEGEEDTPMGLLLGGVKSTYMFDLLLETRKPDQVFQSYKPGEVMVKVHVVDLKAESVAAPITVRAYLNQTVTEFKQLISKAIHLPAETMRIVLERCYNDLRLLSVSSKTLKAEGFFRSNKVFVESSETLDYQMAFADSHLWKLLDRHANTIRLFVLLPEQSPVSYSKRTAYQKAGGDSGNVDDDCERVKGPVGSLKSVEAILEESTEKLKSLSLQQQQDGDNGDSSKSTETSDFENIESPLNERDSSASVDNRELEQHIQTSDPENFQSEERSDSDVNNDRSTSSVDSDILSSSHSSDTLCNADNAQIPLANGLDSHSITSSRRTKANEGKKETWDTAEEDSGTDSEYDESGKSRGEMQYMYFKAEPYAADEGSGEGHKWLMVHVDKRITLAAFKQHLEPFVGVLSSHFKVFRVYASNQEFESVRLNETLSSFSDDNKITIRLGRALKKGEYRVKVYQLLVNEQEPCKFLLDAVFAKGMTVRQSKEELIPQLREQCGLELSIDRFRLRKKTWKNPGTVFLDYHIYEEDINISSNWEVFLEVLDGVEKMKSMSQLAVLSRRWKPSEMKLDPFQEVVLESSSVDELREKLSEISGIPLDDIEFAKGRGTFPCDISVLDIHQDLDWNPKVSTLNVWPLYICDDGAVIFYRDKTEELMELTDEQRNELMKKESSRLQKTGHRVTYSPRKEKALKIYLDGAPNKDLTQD
Method in brief: as §1

USP48 = biological target: T3, USP48 (UniProt Q86UV5)
T3 sequence (whole entry): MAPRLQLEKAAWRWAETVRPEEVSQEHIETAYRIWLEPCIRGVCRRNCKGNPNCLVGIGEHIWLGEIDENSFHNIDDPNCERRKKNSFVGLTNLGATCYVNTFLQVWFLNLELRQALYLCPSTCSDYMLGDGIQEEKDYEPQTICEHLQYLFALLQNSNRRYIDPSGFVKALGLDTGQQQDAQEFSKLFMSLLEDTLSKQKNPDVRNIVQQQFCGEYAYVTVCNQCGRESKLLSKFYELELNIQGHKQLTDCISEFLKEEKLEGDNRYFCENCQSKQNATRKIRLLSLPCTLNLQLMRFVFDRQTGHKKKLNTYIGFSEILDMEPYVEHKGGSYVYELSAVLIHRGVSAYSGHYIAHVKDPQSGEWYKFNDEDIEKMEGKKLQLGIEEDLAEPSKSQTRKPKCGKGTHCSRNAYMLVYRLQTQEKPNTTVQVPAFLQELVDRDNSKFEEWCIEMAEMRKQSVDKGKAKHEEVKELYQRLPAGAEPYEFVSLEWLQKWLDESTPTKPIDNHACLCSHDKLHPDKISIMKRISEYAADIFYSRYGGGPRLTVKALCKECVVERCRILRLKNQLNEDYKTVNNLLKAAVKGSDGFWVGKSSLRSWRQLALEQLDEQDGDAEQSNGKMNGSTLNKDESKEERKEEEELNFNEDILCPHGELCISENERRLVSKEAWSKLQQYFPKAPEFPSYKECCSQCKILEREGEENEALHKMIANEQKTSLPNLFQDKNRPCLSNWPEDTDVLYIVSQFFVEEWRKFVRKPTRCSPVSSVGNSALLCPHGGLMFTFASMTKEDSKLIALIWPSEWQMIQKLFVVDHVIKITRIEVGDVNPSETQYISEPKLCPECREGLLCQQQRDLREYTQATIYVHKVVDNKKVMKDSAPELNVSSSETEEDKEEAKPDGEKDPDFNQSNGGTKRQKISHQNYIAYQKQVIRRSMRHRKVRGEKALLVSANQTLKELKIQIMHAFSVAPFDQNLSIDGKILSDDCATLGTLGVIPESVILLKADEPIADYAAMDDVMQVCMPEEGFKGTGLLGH
Method in brief: as §1

USP5 = biological target: T4, USP5 (UniProt P45974)
T4 sequence (whole entry): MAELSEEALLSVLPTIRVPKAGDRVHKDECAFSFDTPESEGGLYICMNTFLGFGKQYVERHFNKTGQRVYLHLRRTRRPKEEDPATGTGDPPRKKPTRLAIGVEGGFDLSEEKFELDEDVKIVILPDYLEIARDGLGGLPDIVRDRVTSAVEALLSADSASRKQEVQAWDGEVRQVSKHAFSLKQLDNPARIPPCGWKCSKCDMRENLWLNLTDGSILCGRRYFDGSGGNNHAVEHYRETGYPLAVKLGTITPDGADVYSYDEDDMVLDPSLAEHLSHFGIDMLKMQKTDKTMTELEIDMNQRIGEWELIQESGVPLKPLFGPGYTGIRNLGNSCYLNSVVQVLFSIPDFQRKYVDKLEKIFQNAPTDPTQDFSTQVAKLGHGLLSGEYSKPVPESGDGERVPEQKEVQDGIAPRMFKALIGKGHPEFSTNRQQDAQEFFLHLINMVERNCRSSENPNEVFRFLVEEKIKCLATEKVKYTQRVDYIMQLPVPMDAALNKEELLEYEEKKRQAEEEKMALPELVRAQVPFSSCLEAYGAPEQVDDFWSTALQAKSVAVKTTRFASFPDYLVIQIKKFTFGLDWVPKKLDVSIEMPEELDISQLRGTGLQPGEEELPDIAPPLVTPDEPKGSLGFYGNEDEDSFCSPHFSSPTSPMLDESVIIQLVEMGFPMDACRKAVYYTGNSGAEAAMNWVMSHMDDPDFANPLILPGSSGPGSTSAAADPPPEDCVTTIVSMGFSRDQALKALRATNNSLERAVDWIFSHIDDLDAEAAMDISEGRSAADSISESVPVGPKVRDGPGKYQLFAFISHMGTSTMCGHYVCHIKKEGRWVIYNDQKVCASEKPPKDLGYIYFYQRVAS
Method in brief: as §1

USP54 = USP54 (UniProt Q70EL1)
Sequence of USP54 (Q70EL1 whole entry): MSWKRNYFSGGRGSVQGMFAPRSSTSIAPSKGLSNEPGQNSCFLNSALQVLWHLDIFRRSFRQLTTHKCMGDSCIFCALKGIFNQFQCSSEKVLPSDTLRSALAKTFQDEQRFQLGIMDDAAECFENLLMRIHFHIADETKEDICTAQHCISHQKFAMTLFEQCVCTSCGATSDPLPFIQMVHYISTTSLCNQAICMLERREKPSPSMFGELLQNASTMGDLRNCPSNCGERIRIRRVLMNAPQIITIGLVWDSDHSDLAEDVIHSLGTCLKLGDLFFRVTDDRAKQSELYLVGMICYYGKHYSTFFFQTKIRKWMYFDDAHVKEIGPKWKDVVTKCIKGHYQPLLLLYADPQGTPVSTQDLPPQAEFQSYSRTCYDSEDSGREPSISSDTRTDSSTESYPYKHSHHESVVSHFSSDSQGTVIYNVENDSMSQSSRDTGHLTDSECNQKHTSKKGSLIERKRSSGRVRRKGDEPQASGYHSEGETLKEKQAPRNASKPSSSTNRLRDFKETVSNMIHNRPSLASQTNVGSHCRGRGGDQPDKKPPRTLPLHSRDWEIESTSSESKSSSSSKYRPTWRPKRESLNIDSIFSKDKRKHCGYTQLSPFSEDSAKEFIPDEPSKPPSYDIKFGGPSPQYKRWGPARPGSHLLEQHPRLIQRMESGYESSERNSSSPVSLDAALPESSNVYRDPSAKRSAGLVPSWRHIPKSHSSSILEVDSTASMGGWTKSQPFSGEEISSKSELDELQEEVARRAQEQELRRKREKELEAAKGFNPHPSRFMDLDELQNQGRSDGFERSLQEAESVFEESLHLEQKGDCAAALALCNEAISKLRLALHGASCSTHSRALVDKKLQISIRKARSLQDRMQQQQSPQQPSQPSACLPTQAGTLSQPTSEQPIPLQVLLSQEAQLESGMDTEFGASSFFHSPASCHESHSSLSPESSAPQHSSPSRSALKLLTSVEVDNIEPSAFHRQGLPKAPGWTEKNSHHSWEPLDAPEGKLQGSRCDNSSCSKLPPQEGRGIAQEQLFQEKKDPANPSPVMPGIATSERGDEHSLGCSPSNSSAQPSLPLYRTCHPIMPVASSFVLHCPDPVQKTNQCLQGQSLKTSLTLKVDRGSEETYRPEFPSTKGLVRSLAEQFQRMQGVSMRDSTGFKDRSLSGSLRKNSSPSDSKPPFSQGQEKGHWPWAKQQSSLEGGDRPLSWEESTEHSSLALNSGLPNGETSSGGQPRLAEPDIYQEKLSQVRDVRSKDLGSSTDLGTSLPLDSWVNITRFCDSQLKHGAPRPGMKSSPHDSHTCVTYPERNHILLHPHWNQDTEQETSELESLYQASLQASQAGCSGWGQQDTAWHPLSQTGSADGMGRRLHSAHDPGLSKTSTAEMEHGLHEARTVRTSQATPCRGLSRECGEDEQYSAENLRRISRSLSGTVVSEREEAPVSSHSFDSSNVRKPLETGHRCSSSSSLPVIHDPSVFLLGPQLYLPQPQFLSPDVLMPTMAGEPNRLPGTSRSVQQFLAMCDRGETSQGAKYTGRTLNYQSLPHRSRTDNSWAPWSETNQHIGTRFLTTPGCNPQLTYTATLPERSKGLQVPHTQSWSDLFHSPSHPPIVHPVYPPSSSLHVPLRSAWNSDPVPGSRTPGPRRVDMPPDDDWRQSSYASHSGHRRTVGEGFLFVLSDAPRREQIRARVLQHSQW
Method in brief: as §1

USP7 = USP7 (UniProt Q93009)
Sequence of USP7 (Q93009 whole entry, looked up): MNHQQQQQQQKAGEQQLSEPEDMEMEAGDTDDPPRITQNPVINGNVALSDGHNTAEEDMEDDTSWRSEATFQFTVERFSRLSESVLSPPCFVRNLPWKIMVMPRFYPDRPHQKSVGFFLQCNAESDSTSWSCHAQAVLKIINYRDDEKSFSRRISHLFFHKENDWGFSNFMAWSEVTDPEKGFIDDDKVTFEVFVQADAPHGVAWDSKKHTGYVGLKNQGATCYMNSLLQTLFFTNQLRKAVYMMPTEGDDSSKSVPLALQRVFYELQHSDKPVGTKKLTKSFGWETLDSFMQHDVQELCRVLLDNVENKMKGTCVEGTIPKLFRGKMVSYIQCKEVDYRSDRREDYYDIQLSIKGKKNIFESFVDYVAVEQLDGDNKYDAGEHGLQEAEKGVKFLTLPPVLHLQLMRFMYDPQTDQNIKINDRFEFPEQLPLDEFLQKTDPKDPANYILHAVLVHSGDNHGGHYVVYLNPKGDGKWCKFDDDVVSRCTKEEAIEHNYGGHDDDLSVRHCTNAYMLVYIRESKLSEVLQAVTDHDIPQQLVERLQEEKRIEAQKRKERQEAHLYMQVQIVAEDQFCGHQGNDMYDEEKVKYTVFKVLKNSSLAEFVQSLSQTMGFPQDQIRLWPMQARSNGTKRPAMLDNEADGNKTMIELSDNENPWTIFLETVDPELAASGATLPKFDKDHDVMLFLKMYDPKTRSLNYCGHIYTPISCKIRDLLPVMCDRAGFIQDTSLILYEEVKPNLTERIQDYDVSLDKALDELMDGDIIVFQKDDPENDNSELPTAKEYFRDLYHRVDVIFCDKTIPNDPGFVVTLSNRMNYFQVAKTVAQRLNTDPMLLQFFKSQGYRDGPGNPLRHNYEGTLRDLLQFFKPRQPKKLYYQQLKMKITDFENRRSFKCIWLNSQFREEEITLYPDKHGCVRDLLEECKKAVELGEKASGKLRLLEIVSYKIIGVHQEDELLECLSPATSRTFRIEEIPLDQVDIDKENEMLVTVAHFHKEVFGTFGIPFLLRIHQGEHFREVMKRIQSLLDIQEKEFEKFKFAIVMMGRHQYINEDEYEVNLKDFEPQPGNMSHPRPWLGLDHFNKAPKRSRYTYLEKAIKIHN
Method in brief: as §1

USP8 = biological target: T5, USP8 (UniProt P40818)
T5 sequence (whole entry): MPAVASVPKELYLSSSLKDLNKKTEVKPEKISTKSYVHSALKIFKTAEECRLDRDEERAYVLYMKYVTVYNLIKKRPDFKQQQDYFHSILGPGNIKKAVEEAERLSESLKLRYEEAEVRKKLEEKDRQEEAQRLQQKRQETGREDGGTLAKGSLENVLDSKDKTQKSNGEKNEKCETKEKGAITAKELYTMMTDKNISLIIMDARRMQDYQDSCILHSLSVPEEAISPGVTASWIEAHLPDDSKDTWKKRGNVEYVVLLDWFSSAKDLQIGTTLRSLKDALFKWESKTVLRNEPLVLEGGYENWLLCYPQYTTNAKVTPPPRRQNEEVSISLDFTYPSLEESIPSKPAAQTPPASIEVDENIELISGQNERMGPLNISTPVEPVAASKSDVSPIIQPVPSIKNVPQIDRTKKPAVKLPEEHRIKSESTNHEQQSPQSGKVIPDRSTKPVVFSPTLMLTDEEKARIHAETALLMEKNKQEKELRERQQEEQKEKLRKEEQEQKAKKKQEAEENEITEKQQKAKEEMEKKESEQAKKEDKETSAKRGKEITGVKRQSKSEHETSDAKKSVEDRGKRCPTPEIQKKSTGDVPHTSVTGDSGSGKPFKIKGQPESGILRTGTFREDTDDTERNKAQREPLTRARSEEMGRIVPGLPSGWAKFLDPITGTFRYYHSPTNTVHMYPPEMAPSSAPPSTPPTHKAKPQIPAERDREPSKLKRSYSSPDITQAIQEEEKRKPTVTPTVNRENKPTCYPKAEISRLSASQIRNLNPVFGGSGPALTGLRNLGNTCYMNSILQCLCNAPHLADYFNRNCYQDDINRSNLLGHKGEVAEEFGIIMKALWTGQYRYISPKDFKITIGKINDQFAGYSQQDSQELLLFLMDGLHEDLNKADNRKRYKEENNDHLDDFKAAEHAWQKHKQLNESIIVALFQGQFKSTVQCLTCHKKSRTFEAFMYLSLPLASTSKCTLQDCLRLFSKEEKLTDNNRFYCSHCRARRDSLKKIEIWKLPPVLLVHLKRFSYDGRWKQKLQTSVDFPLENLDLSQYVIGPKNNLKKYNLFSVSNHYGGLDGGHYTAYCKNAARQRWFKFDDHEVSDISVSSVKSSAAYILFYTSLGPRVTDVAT
Method in brief: as §1

Measured: log2 ratio of Biotin-Ahx-Ub-VS probe labelling

CC1CN(c2ccc(NC(=O)CCl)cc2)CC(C)O1 (stereo not drawn)
inactive: USP42 0.0421 | USP46 0.0265 | USP47 -0.557 | USP48 -0.402 | USP5 -0.0419 | USP54 0.973 | USP7 -0.186 | USP8 -0.0842
